{"source": "PubChem BioAssay (NCATS)", "note": "Where “and” joins values, the source holds several entries; their conditions need not be identical. Equal values may be shown once. Records with an inconclusive call do not appear. Unmarked numbers belong to inactive results. Calls of active or inactive are those of the source. Calls come from the whole dose curve; as a rule, active = well fitted curve in the direction sought with a large enough effect; inconclusive = small, poorly fitted or top-dose-only effect, or another doubt; inactive = no such curve, though single readings can be large; an effect the other way counts as inactive or inconclusive. Potency is the fitted concentration of half-maximal effect."}
{"test": "P-glycoprotein substrates identified in KB-8-5-11 adenocarcinoma cell line, qHTS therapeutic library screen (AID 1346987); note: nearly all actives have a fitted effect of over 65% in size; for activity change, negative = cytotoxicity: % is set by controls: 0 for no effect and ±100 for the full control effect", "conditions": "KB-8-5-11 (P-gp overexpressing) viability, CellTiter-Glo, 72 h; series mostly up to 44.5 µM; activity change, negative = cytotoxicity: at the top concentration", "outline": "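KB-8-5-11: colchicine-selected sub-line of KB-3-1 over-expressing P-gp; assay medium lacked colchicine. 72 h drug exposure at 37 degree C, CellTiter-Glo.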"}
{"smiles": "CON=C(C(=O)N[C@@H]1C(=O)N2C(C(=O)O)=C(Cn3ccc(=N)n3CCO)CS[C@H]12)c1csc(N)n1", "activity change, negative = cytotoxicity": "2.12%"}
{"smiles": "CCc1cc(C(C)=NOCc2ccc(C3CCCCC3)c(C(F)(F)F)c2)ccc1CN1CC(C(=O)O)C1", "outcome": "inactive"}
{"smiles": "COc1ccc([C@@H]2CNC(=O)C2)cc1OC1CCCC1", "activity change, negative = cytotoxicity": "2.14%"}
{"smiles": "N#CC(=Cc1ccc(O)c(O)c1)C(=O)NCc1ccccc1", "activity change, negative = cytotoxicity": "-23.2%"}
{"smiles": "CC(=O)O[C@]1(C(C)=O)CC[C@H]2[C@@H]3C=C(C)C4=CC(=O)CC[C@]4(C)[C@@H]3CC[C@@]21C", "outcome": "inactive"}
{"smiles": "N#CC(=C(N)Sc1ccc(N)cc1)c1ccccc1C(F)(F)F", "activity change, negative = cytotoxicity": "-19%"}
{"smiles": "COc1cc(C)c(Sc2cnc(NC(=O)c3ccc(CNC(C)C(C)(C)C)cc3)s2)cc1C(=O)N1CCN(C(C)=O)CC1", "note": "(stereo not drawn)", "outcome": "inactive"}
{"smiles": "CC(=O)N[C@H]1[C@@H]([C@H](O)[C@H](O)CO)OC(C(=O)O)=C[C@@H]1N=C(N)N", "outcome": "inactive"}
{"smiles": "C=C1C[C@@]2(O)O[C@@]3(C[C@H]2C(C)C)[C@H](C)CC[C@H]13", "outcome": "inactive"}
{"smiles": "CS(=O)(=O)N1CCc2c(-c3cnc(N)nc3)nc(N3CCOCC3)nc21", "Potency": "1.3 µM (active)"}
{"smiles": "Cc1ccc2nc(NCCN)c3ncc(C)n3c2c1", "Potency": "4.18 µM (active) and 6.51 µM (active)"}
{"smiles": "O=C(O)C=Cc1ccc(Cn2ccnc2)cc1", "outcome": "inactive"}
{"smiles": "CC(=O)N1CCN(c2ccc(OCc3nn(C)c(C)c3-c3cccc4c(CCCOc5cccc6ccccc56)c(C(=O)O)n(Cc5cccnc5)c34)cc2)CC1", "outcome": "inactive"}
{"smiles": "NC1=N[C@H]2[C@H](CS[C@H]2CCCCC(=O)O)N1", "activity change, negative = cytotoxicity": "5.44% [at 17.3 µM]"}
{"smiles": "OCc1ccccc1O[C@@H]1O[C@H](CO)[C@H](O)[C@H](O)[C@H]1O", "outcome": "inactive"}
{"smiles": "OCCN1C[C@H](O)[C@@H](O)[C@H](O)[C@@H]1CO", "activity change, negative = cytotoxicity": "2.34%"}
{"smiles": "COC(=O)[C@@H]1CC2=CC(=O)CC[C@]2(C)[C@@]23O[C@@H]2C[C@@]2(C)[C@H](CC[C@@]24CCC(=O)O4)[C@@H]13", "activity change, negative = cytotoxicity": "0.499%"}
{"smiles": "CN[C@H](CC(C)C)C(=O)N[C@H]1C(=O)N[C@@H](CC(N)=O)C(=O)N[C@@H]2C(=O)N[C@H]3C(=O)N[C@H](C(=O)N[C@H](C(=O)O)c4cc(O)cc(O)c4-c4cc3ccc4O)[C@H](O)c3ccc(c(Cl)c3)Oc3cc2cc(c3O[C@@H]2O[C@H](CO)[C@@H](O)[C@H](O)[C@@H]2O[C@H]2C[C@](C)(N)[C@H](O)[C@H](C)O2)Oc2ccc(cc2Cl)[C@H]1O", "outcome": "inactive"}
{"smiles": "Cc1ccccc1C(=O)Nc1ccc(C(=O)N2CCCC(O)c3cc(Cl)ccc32)c(C)c1", "note": "(stereo not drawn)", "activity change, negative = cytotoxicity": "-5.69%"}
{"smiles": "CNC(=O)Nc1ccc(-c2nc(N3CC4CCC(C3)O4)c3cnn(C4CCC5(CC4)OCCO5)c3n2)cc1", "Potency": "14.8 nM (active) and 184 nM (active)"}
{"smiles": "CN[C@H]1[C@@H](O)[C@@H]2O[C@@H]3O[C@H](C)CC(=O)[C@]3(O)O[C@@H]2[C@@H](NC)[C@H]1O", "activity change, negative = cytotoxicity": "2.58%"}
{"smiles": "O=c1[nH]c(=O)n([C@H]2C[C@@H](O)[C@@H](CO)O2)cc1C=CBr", "outcome": "inactive"}
{"smiles": "C=Cc1c(C)c2cc3nc(cc4[nH]c(cc5nc(cc1[nH]2)C(C)=C5CCC(=O)O)c(CCC(=O)OC)c4C)[C@@]1(C)C3=CC=C(C(=O)OC)[C@H]1C(=O)OC", "outcome": "inactive"}
{"smiles": "CC(C)(O)CC[C@@H](O)[C@](C)(O)[C@H]1CC[C@@]2(O)C3=CC(=O)[C@@H]4C[C@@H](O)[C@@H](O)C[C@]4(C)[C@@H]3CC[C@]12C", "activity change, negative = cytotoxicity": "3.01%"}
{"smiles": "CCCCC(=O)O[C@]1(C(=O)CO)[C@@H](C)C[C@H]2[C@@H]3CCC4=CC(=O)C=C[C@]4(C)[C@@]3(F)[C@@H](O)C[C@@]21C", "outcome": "inactive"}
{"smiles": "CC(=O)C1=C(O)C=C2Oc3c(C(C)=O)c(O)c(C)c(O)c3C2(C)C1=O", "note": "(stereo not drawn)", "activity change, negative = cytotoxicity": "3.99%"}
{"smiles": "CC(Cc1ccc(O)c(O)c1)(NN)C(=O)O", "note": "(stereo not drawn)", "activity change, negative = cytotoxicity": "-0.911%"}
{"smiles": "CCNC(=O)Nc1ccc(-c2nc3c(c(N4CCOC[C@H]4C)n2)CCN(C2COC2)C3)cc1", "Potency": "1.84 µM (active)"}
{"smiles": "O=C(Nc1ccc(Oc2ccnc3[nH]ccc23)c(F)c1)c1cccn(-c2ccc(F)cc2)c1=O", "activity change, negative = cytotoxicity": "7.3%"}
{"smiles": "C[C@@H]1[C@H](C)CC[C@]2(C(=O)O)CC[C@]3(C)C(=CC[C@@H]4[C@@]5(C)C[C@@H](O)[C@H](O)[C@@](C)(CO)[C@H]5CC[C@]43C)[C@@H]12", "outcome": "inactive"}
{"smiles": "CCCCCCCCCCCCc1ccc(S(=O)(=O)Nc2nncs2)cc1", "activity change, negative = cytotoxicity": "-2.92%"}
{"smiles": "CON=C(C(=O)N[C@@H]1C(=O)N2C(C(=O)O)=C(CSC(=O)c3ccco3)CS[C@H]12)c1csc(N)n1", "outcome": "inactive"}
{"test": "NS1 protein of Zika virus - qHTS assay to identify small molecule inhibitors in human HEK 293 cells (AID 1347053); note: nearly all actives have a fitted effect of over 55% in size;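 for activity change, negative = inhibition: plate controls were infected untreated cells for no effect and uninfected cells for full effect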", "conditions": "HEK293 ZIKV MR766 infection, NS1 TR-FRET, 24 h; series mostly up to 46.1 µM; activity change, negative = inhibition: at the top concentration", "outline": "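HEK 293; 20 h pre-culture, 37 C/5% CO2; cpd 1 h pre-infection; ZIKV MR766, MOI = 0.5, 24 h, 37 C; TR-FRET NS1 readout (two anti-NS1 Abs); norm. to no-virus vs infected.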"}
{"smiles": "CON=C(C(=O)N[C@@H]1C(=O)N2C(C(=O)O)=C(Cn3ccc(=N)n3CCO)CS[C@H]12)c1csc(N)n1", "activity change, negative = inhibition": "-1.27%"}
{"smiles": "CCc1cc(C(C)=NOCc2ccc(C3CCCCC3)c(C(F)(F)F)c2)ccc1CN1CC(C(=O)O)C1", "activity change, negative = inhibition": "-5.19%"}
{"smiles": "COc1ccc([C@@H]2CNC(=O)C2)cc1OC1CCCC1", "activity change, negative = inhibition": "-4.85%"}
{"smiles": "CC(=O)O[C@]1(C(C)=O)CC[C@H]2[C@@H]3C=C(C)C4=CC(=O)CC[C@]4(C)[C@@H]3CC[C@@]21C", "activity change, negative = inhibition": "-17%"}
{"smiles": "N#CC(=C(N)Sc1ccc(N)cc1)c1ccccc1C(F)(F)F", "activity change, negative = inhibition": "7.54%"}
{"smiles": "COc1ccc(Nc2cc(-c3cnc(N)nc3)nc(N3CCOCC3)n2)cn1", "Potency": "16.6 µM (active)"}
{"smiles": "C[N+]1(C)[C@@H]2C[C@@H](OC(=O)C(O)(c3cccs3)c3cccs3)C[C@H]1[C@@H]1O[C@@H]12", "activity change, negative = inhibition": "-2.64%"}
{"smiles": "CC(=O)N[C@H]1[C@@H]([C@H](O)[C@H](O)CO)OC(C(=O)O)=C[C@@H]1N=C(N)N", "activity change, negative = inhibition": "2.07%"}
{"smiles": "C=C1C[C@@]2(O)O[C@@]3(C[C@H]2C(C)C)[C@H](C)CC[C@H]13", "activity change, negative = inhibition": "3.93%"}
{"smiles": "O=C(O)c1ccc(Nc2ncc3c(n2)-c2ccc(Cl)cc2C(c2c(F)cccc2F)=NC3)cc1", "activity change, negative = inhibition": "0.693%"}
{"smiles": "Cc1ccc2nc(NCCN)c3ncc(C)n3c2c1", "Potency": "26.4 µM (active)"}
{"smiles": "CC(=O)N1CCN(c2ccc(OCc3nn(C)c(C)c3-c3cccc4c(CCCOc5cccc6ccccc56)c(C(=O)O)n(Cc5cccnc5)c34)cc2)CC1", "activity change, negative = inhibition": "12.5%"}
{"smiles": "NC1=N[C@H]2[C@H](CS[C@H]2CCCCC(=O)O)N1", "activity change, negative = inhibition": "2.47% [at 20.1 µM]"}
{"smiles": "OCc1ccccc1O[C@@H]1O[C@H](CO)[C@H](O)[C@H](O)[C@H]1O", "activity change, negative = inhibition": "11.9%"}
{"smiles": "OCCN1C[C@H](O)[C@@H](O)[C@H](O)[C@@H]1CO", "activity change, negative = inhibition": "1.77%"}
{"smiles": "COC(=O)[C@@H]1CC2=CC(=O)CC[C@]2(C)[C@@]23O[C@@H]2C[C@@]2(C)[C@H](CC[C@@]24CCC(=O)O4)[C@@H]13", "activity change, negative = inhibition": "-4.56%"}
{"smiles": "CN[C@H](CC(C)C)C(=O)N[C@H]1C(=O)N[C@@H](CC(N)=O)C(=O)N[C@@H]2C(=O)N[C@H]3C(=O)N[C@H](C(=O)N[C@H](C(=O)O)c4cc(O)cc(O)c4-c4cc3ccc4O)[C@H](O)c3ccc(c(Cl)c3)Oc3cc2cc(c3O[C@@H]2O[C@H](CO)[C@@H](O)[C@H](O)[C@@H]2O[C@H]2C[C@](C)(N)[C@H](O)[C@H](C)O2)Oc2ccc(cc2Cl)[C@H]1O", "activity change, negative = inhibition": "0.43%"}
{"smiles": "Cc1cn([C@@H]2O[C@H](CO)[C@@H](O)[C@H]2F)c(=O)[nH]c1=O", "activity change, negative = inhibition": "6.94%"}
{"smiles": "Cc1ccccc1C(=O)Nc1ccc(C(=O)N2CCCC(O)c3cc(Cl)ccc32)c(C)c1", "note": "(stereo not drawn)", "activity change, negative = inhibition": "-8.58%"}
{"smiles": "CNC(=O)Nc1ccc(-c2nc(N3CC4CCC(C3)O4)c3cnn(C4CCC5(CC4)OCCO5)c3n2)cc1", "Potency": "16.6 µM (active)"}
{"smiles": "CN[C@H]1[C@@H](O)[C@@H]2O[C@@H]3O[C@H](C)CC(=O)[C@]3(O)O[C@@H]2[C@@H](NC)[C@H]1O", "activity change, negative = inhibition": "-0.874%"}
{"smiles": "C=Cc1c(C)c2cc3nc(cc4[nH]c(cc5nc(cc1[nH]2)C(C)=C5CCC(=O)O)c(CCC(=O)OC)c4C)[C@@]1(C)C3=CC=C(C(=O)OC)[C@H]1C(=O)OC", "activity change, negative = inhibition": "-4.51%"}
{"smiles": "CC(C)(O)CC[C@@H](O)[C@](C)(O)[C@H]1CC[C@@]2(O)C3=CC(=O)[C@@H]4C[C@@H](O)[C@@H](O)C[C@]4(C)[C@@H]3CC[C@]12C", "activity change, negative = inhibition": "-0.364%"}
{"smiles": "CCCCC(=O)O[C@]1(C(=O)CO)[C@@H](C)C[C@H]2[C@@H]3CCC4=CC(=O)C=C[C@]4(C)[C@@]3(F)[C@@H](O)C[C@@]21C", "activity change, negative = inhibition": "-10.1%"}
{"smiles": "CC(=O)C1=C(O)C=C2Oc3c(C(C)=O)c(O)c(C)c(O)c3C2(C)C1=O", "note": "(stereo not drawn)", "activity change, negative = inhibition": "-2.25%"}
{"smiles": "C=CC(=O)N1CCc2ccc(-n3c(=O)ccc4cnc5ccc(-c6cnn(C)c6)cc5c43)cc21", "Potency": "2.96 µM (active)"}
{"smiles": "CC(Cc1ccc(O)c(O)c1)(NN)C(=O)O", "note": "(stereo not drawn)", "activity change, negative = inhibition": "7.78%"}
{"smiles": "CCNC(=O)Nc1ccc(-c2nc3c(c(N4CCOC[C@H]4C)n2)CCN(C2COC2)C3)cc1", "activity change, negative = inhibition": "3.75%"}
{"smiles": "CC1(C)O[C@@H]2C[C@H]3[C@@H]4CCC5=CC(=O)C=C[C@]5(C)[C@@H]4[C@@H](O)C[C@]3(C)[C@]2(C(=O)CO)O1", "activity change, negative = inhibition": "8%"}
{"smiles": "O=C(Nc1ccc(Oc2ccnc3[nH]ccc23)c(F)c1)c1cccn(-c2ccc(F)cc2)c1=O", "activity change, negative = inhibition": "4.75%"}
{"smiles": "CON=C(C(=O)N[C@@H]1C(=O)N2C(C(=O)O)=C(CSC(=O)c3ccco3)CS[C@H]12)c1csc(N)n1", "activity change, negative = inhibition": "1.77%"}
